Source: ChEMBL document CHEMBL3433997, “St. Jude Leishmania screening dataset” (2016)

How the values were obtained:
Assay type in all cases: functional
[1] = target: Solute carrier family 2, facilitated glucose transporter member 1 (Homo sapiens) (UniProt P11166); assay: ST_JUDE_LEISH: Cytotoxicity at 2uM final concentration against transgenic Leishmania Mexicana promastigotes LmGLUT1 that are glucose transport deficient and complemented with the human glucose transporter GLUT1. Activity is measured by DNA content using SYBR green in vitro
Chain of Solute carrier family 2, facilitated glucose transporter member 1 (Homo sapiens) (P11166 whole entry): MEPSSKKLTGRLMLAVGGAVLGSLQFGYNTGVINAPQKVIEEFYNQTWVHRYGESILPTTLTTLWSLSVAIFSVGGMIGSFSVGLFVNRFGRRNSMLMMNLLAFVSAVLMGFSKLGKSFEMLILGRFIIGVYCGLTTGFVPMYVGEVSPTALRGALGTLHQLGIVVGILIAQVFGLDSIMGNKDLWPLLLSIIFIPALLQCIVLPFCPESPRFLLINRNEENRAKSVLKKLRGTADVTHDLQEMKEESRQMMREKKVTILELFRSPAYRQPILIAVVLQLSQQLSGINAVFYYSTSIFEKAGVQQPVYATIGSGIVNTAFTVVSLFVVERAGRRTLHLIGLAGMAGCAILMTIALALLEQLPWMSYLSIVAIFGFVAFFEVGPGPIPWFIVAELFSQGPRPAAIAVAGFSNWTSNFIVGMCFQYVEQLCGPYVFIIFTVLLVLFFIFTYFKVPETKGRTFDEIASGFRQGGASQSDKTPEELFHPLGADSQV

[2] = target: Hexose transporter 1 (Plasmodium falciparum) (UniProt O97467); assay: ST_JUDE_LEISH: Cytotoxicity at 2uM final concentration against transgenic Leishmania Mexicana promastigotes LmPfHT that are glucose transport deficient and complemented with the Plasmodium falciparum hexose transporter. Activity is measured by DNA content using SYBR green in vitro
[3] = target: Glucose transporter (Leishmania mexicana) (UniProt O61059); assay: ST_JUDE_LEISH: Cytotoxicity at 2uM final concentration against transgenic Leishmania Mexicana promastigotes LmGT2 that are glucose transport deficient and complemented with the L. Mexicana glucose transporter 2. Activity is measured by DNA content using SYBR green in vitro

Compound | inhibition [1] [%] | inhibition [2] [%] | inhibition [3] [%]
CO/C(=C\C=C\c1cc2cc(Cl)c(Cl)cc2[nH]1)C(=O)NCCCCN1CCN(c2ccccc2OC)CC1 | 3.1 | 2.16 | 1.91
CC(Nc1cc(-c2ccccn2)nc(-c2ccccn2)n1)c1ccccc1 (centres undefined) | 23.4 | 12.8 | 17.5
CN1CCN(c2ccc(Nc3nccc(-c4c(-c5cccc(NC(=O)c6c(F)cccc6F)c5)nn5ccccc45)n3)cc2)CC1 | 21.9 | 17.8 | 4.51
CC(C)CCCC(C)(C)NC[C@@H](O)[C@H](Cc1ccccc1)NC(=O)c1cccc(OCC2CC2)c1 | 1.19 | 1.25 | 1.85
Cc1cccc(Nc2nccc(NCC(O)c3cccc(C(F)(F)F)c3)n2)c1 (centres undefined) | 7.67 | 7.59 | 2.59
CCN1CCC(N(Cc2ccc(-c3ccc(C(F)(F)F)s3)cc2)C(=O)Cn2c(CCc3cccc(F)c3F)nc(=O)c3ccccc32)CC1 | 6.57 | 5.93 | 5.76
CCCN(CCC)CCCNc1ccc(C(=O)Nc2ccc(OCC)cc2)cc1[N+](=O)[O-] | 32.8 | 19.4 | 5.32
CC1CN(Cc2ccc(-c3cccc(-c4nc5cc(F)ccc5[nH]4)c3)cc2)CC(C)O1 (centres undefined) | 1.55 | 7.65 | 2.46
CO/N=C(\C)c1ccc2c(c1)CCN(CCC1CCC(NC(=O)/C=C/c3ccc(F)cc3)CC1)CC2 (centres undefined) | 6.29 | 3.02 | 11.2
CCNc1cc(C)nc(Nc2ccc(F)cc2)n1 | 22.3 | 11.9 | 8.37
CC(=O)Nc1ncc(C(=O)Nc2cccc(-c3ccc(-c4nc5ccccc5[nH]4)cc3)c2)s1 | 1.69 | 1.26 | 1.08
CC[C@H](C)CNC(=O)c1cncc(-c2ccc(CNCC3CNCCCO3)cc2)c1 (some centres undefined) | -1.56 | -2.12 | -0.99
O=C(O)c1cc(C(F)(F)F)co1 | -2.13 | -1.54 | -0.54
CCN(CC)CCN(Cc1ccc(-c2ccc(C(F)(F)F)cc2)cc1)C(=O)Cn1c(CCc2cccc(F)c2F)nc(=O)c2ccc(C)cc21 | 0.88 | 1.15 | 0.22
Cc1ccccc1CN1CCCN(Cc2ccc(C(=O)Nc3ccc(Cl)cc3)cc2)CC1 | 7.5 | 6.18 | 6.4
COc1ccc(NC(=O)Nc2ccc(-c3cccc(-c4nc5ccccc5[nH]4)c3)cc2)cc1 | 3 | 3.12 | 2.89
CCCC(CNCc1cccc(OC(F)(F)C(F)F)c1)CNc1cc(=O)c2ccccc2[nH]1 (centres undefined) | -0.75 | -0.41 | -4.05

Compound | inhibition [1] [%] | inhibition [2] [%] | inhibition [3] [%]
c1ccc(Oc2ccc(Nc3ccnc4cc(-c5ccc(CN6CCNCC6)o5)ccc34)cc2)nc1 | 11.2 | 8.71 | 5.3
O=C(NCc1ccc(Cl)c(Cl)c1)c1ccc(-c2nc3cc(F)c(F)cc3[nH]2)cc1 | 0.21 | 0.14 | -0.73
O=C(Cc1cccc(O)c1)NCC(Cc1ccc(O)cc1)c1ccccc1 (centres undefined) | 0.64 | -0.06 | 0.22
CN(C)c1ccc(C=C2SC(=O)N=C2Nc2ccccc2)cc1 | 1.62 | 0.09 | 0.57
Cc1nc(C)c(-c2ccc(Oc3ccc(Cl)cc3Cl)cc2)c(O)c1Br | -1.34 | -0.13 | 0.66
O=C(CSc1ccccn1)Nc1c(F)cccc1F | 3.81 | 3.5 | 2.68
CCCC(=O)Nc1ccc(Nc2nc(C)cc(N3CCCC3)n2)cc1 | 1.82 | 4.49 | -0.91
COc1ccc(NC(=O)Nc2ccc(-c3ccncc3)c(Cl)c2)cc1N1CCN(C)CC1 | -1.37 | -0.91 | -2.2
CCCCCCn1c(Sc2ccc(C#N)c([N+](=O)[O-])c2)nnc1-c1cc(OC)cc(OC)c1 | 5.8 | 6.04 | 4.53
O=S(=O)(NC1CCN(c2ccnc3cc(Cl)ccc23)C1)c1cccc(F)c1 (centres undefined) | 10.1 | 9.98 | 11.4
CCOC(=O)NCC(=O)Nc1cccc(-c2cccc(-c3nc4cccc(C)c4[nH]3)c2)c1 | 1.11 | 1.64 | 1.12
COc1ccc2ccccc2c1C=NNc1ccnc2cc(Cl)ccc12 | 1.99 | 0.95 | 1.17
Oc1c(C(Nc2nc3ccccc3s2)c2ccc(OC(F)F)cc2)ccc2cccnc12 (centres undefined) | 4.38 | 0.37 | -1.77
CN(C)CCCN1CCN(C(=O)c2cccc(-c3noc(C(F)(F)F)n3)c2)CC1 | 2.61 | 3.52 | 3.7
Nc1c2c(nc3ccc(NC(=O)CCCc4ccccc4)cc13)CCCC2 | 1.07 | 1.78 | 0.12
C#CCNC(=O)c1ccc(-c2ccnc(Nc3cccc(CCCN4CCOCC4)c3)n2)s1 | 37.4 | 37.9 | 27.2
